We go through 40 compounds from PubChem BioAssay (EPA / NIEHS).

Active and inactive are the calls of the source. The calls were made as follows: active = hit-call score of the fitted dose curve at least 0.9, where 1 is the maximum; inactive = score below 0.9.

A short description of the experiment: APR_HepG2_NuclearSize_1hr: Apredica 1-hour HepG2 Assay for Nuclear Size (AID 2282670). To be noted: high-content imaging, actives raise or lower the signal. The protocol:
APR_HepG2_1hr is a cell-based, multiplexed-readout assay that uses HepG2, a human liver cell line, with measurements taken at 1 hour after chemical dosing in a 384-well plate.APR_HepG2_NuclearSize_1hr is one of 10 assay component(s) measured or calculated from the APR_HepG2_1hr assay. It is designed to make measurements of cell phenotype, a form of morphology reporter, as detected with fluorescence intensity signals by HCS Fluorescent Imaging technology.Data from the assay component APR_HepG2_NuclearSize_1hr was analyzed into 1 assay endpoint. This assay endpoint, APR_HepG2_NuclearSize_1hr, was analyzed with bidirectional fitting relative to DMSO as the negative control and baseline of activity. Using a type of morphology reporter, measures of all nuclear dna for gain or loss-of-signal activity can be used to understand the signaling at the nuclear-level. Furthermore, this assay endpoint can be referred to as a primary readout, because this assay has produced multiple assay endpoints where this one serves a signaling function. To generalize the intended target to other relatable targets, this assay endpoint is annotated to the cell morphology intended target family, where the subfamily is organelle conformation.
Cells were treated with dimethyl sulfoxide (DMSO) as a solvent control at a final concentration of 0.5% v/v or with compounds in DMSO with a resulting final DMSO concentration of 0.5% v/v. Compound treatment was done at concentrations of 0.39, 0.78, 1.56, 3.12, 6.24, 12.5, 25, 50, 100, and 200 uM in duplicate on each plate. Cells were treated with compounds for 1, 24, or 72 hr. Carbonyl […] m-chloro-phenylhydrazone (CCCP) and taxol were used as positive controls for mitochondrial function and cytoskeletal stability, respectively; DMSO served as the negative control for this experiment. Cells were fixed by the direct addition of 50 uL formaldehyde in Hank's Balanced Salt Solution (HBSS) to a final concentration of 3.7%. After incubation in the fixation medium for 30 min at room temperature (293-298 K), cells were rinsed twice with HBSS and treated with cell permeabilization buffer (16 uL of 0.5% Triton X-100) for 10 min at room temperature (293-298 K) before labeling. For mitochondrial membrane potential and mitochondrial measurements, pre-fixed cells were incubated with 50 uL of MitoTracker Red CMXRos (Invitrogen) at a concentration of 250 nM for 30 min before fixation. In the remaining cases, post-fixed cells were labeled by incubation with a multiplexed mixture of primary antibodies in HBSS for 60 min at room temperature (293-298 K) to detect immunoreactivity of c-Jun (1:500), phospho-histone H3 (1:100), phospho-histone H2A.x (1:200), p53 (1:400), alpha-tubulin (1:200) and Hoechst 33342 (2 ug/mL). Cells were labeled for multiplexed imaging on two separate plates: a) Hoechst 33342, MitoTracker Red, phospho-histone H3, and alpha-tubulin, and b) Hoechst 33342, phospho-histone H2A.x, and c-Jun. A final rinse with HBSS (50 uL) was performed before analysis. The primary and secondary antibodies for the proteins were phospho-histone H3 (rabbit anti-phospho-histone H3 and FITC-donkey anti-rabbit IgG), phospho-histone H2A.x (mouse anti-phospho-histone H2A.x and FITC-donkey anti-mouse IgG), c-Jun (rabbit anti-phospho-c-Jun and Cy3-donkey anti-rabbit IgG), p53 (sheep anti-p53 and Cy5-donkey anti-sheep IgG), alpha-tubulin (mouse anti-alpha-tubulin and Cy5-donkey anti-mouse IgG). These antibodies are available as the CellCiphr HepG2 assay kit (Millipore).Digital images of each well were captured using a Cellomics ArrayScan VTI (Thermo Scientific Cellomics) (0.8 NA objective, 0.63x optical coupler, and XF-93 filter set) at 20x magnification. The images were acquired using the autofocus feature of the ArrayScan instrument, which entails the following steps. First, the camera focuses on channel 1 (Hoechst 33342), where nuclei are identified. Second, a Z offset of 1 um is used for capturing mitochondria (MitoTracker Red). […]
Turning to `CCCCOC(=O)c1ccccc1C(=O)O`, the outcome was inactive.
`CCC(=NOC/C=C/Cl)C1=C(O)CC(C2CCOCC2)CC1=O` (stereo not given): the result was inactive.
On to `CNC(=O)ON=C(SC)C(=O)N(C)C`, for which the compound was classed as inactive.
For the compound `COc1ccc(C(=CC(=O)N2CCOCC2)c2ccc(Cl)cc2)cc1OC`, the outcome was inactive.
The entry for `COP(=O)(OC)SCn1c(=O)oc2cc(Cl)cnc21` is “inactive”; for `CC1=NNC(=O)N(/N=C/c2cccnc2)C1` it is “inactive”.
As to `Cc1cc(C2CC2)nc(Nc2ccccc2)n1`, the compound was classed as inactive.
For the compound `CC[C@H](C)[C@H]1O[C@]2(C=C[C@@H]1C)C[C@@H]1C[C@@H](C/C=C(\C)[C@@H](O[C@H]3C[C@H](OC)[C@@H](O[C@H]4C[C@H](OC)[C@@H](NC)[C@H](C)O4)[C@H](C)O3)[C@@H](C)/C=C/C=C3\CO[C@@H]4[C@H](O)C(C)=C[C@@H](C(=O)O1)[C@]34O)O2`, the outcome was inactive.
As for `CCOP(=O)(OCC)Oc1cc(C)nc(C(C)C)n1`, the compound was classed as inactive.
Turning to `N#CSCSC#N`, the compound was called inactive.
The entry for `CCCCOC(=O)[C@@H](C)Oc1ccc(Oc2ccc(C#N)cc2F)cc1` is “inactive”.
The entry for `Cc1ccn2nc(S(=O)(=O)Nc3c(F)cccc3F)nc2n1` is “inactive”; for `CC1(C(=O)Nc2ccc(O)c(Cl)c2Cl)CCCCC1` it is “inactive”; for `CSc1nnc(C(C)(C)C)c(=O)n1N` it is “inactive”.
For the compound `CC(C)N(C(=O)SCC(Cl)=C(Cl)Cl)C(C)C`, the compound was classed as inactive.
As to `CCOP(=O)(NC(C)C)Oc1ccc(SC)c(C)c1` (stereo not given), the outcome was inactive.
Regarding `CCC(CC)Nc1c([N+](=O)[O-])cc(C)c(C)c1[N+](=O)[O-]`, the outcome was inactive.
With `CSC1=N[C@@](C)(c2ccccc2)C(=O)N1Nc1ccccc1`, the compound was called inactive.
Consider `CC(C1CC1)C(O)(Cn1cncn1)c1ccc(Cl)cc1` (stereo not given), for which the outcome was inactive.
For the compound `CC(=NC#N)N(C)Cc1ccc(Cl)nc1`, the result was inactive.
For the compound `FC(F)C(F)(F)OCC(Cn1cncn1)c1ccc(Cl)cc1Cl` (stereo not given), the compound was called inactive.
Regarding `CC(Oc1cccc(Cl)c1)C(=O)O` (stereo not given), the result was inactive.
Next, `COc1cccc(C(=O)NN(C(=O)c2cc(C)cc(C)c2)C(C)(C)C)c1C`: “inactive”.
As for `CSc1nc(NC(C)C)nc(NC(C)C)n1`, the outcome was inactive.
Consider `C=C(C)[C@H]1Cc2c(ccc3c2O[C@@H]2COc4cc(OC)c(OC)cc4[C@@H]2C3=O)O1`, for which the result was inactive.
Regarding `C[Si](Cn1cncn1)(c1ccc(F)cc1)c1ccc(F)cc1`, the result was inactive.
In the case of `CCOP(=S)(OCC)Oc1ccc([N+](=O)[O-])cc1`, the outcome was inactive.
Regarding `CNc1cnn(-c2cccc(C(F)(F)F)c2)c(=O)c1Cl`, the call was inactive.
Regarding `S=C1NCCN1`, the result was inactive.
Take `CC(C)=CC1C(C(=O)OCN2C(=O)C3=C(CCCC3)C2=O)C1(C)C` (stereo not given): the compound was classed as inactive.
On to `CCOP(=O)(SC(C)CC)N1CCSC1=O` (stereo not given), for which the compound was classed as inactive.
Next, `O=c1ccc(=O)[nH][nH]1`: “inactive”; `Nc1c(Cl)cc([N+](=O)[O-])cc1Cl`: “inactive”; `CCOP(=S)(OCC)Oc1ccc2c(C)c(Cl)c(=O)oc2c1`: “inactive”.
In the case of `COP(=O)(NC(C)=O)SC` (stereo not given), the outcome was inactive.
`CC(C)[C@H](C(=O)O[C@H](C#N)c1cccc(Oc2ccccc2)c1)c1ccc(Cl)cc1`: the call was inactive.
For the compound `CN1COCN(Cc2cnc(Cl)s2)C1=N[N+](=O)[O-]`, the compound was called inactive.
Next, `CN(C)C(=O)Nc1cccc(C(F)(F)F)c1`: “inactive”; `CCC(=O)Nc1ccc(Cl)c(Cl)c1`: “inactive”.
In the case of `CCCSP(=O)(OCC)SCCC`, the outcome was inactive.
